Experimental data as given in PubChem BioAssay (NCATS).
Some of the results follow. Records with an inconclusive call do not appear. A number with no mark means an inactive call. Calls of active or inactive are those of the source. Calls come from the whole dose curve.

Test system: Chikungunya virus nsP2 protease
Experiment: Confirmatory qHTS for inhibitors of NSP2Pro chikungunya virus (CHIKV) (AID 1964105); note: nearly all actives have a fitted effect of over 75% in size
Conditions: CHIKV nsP2 protease enzymatic activity; series mostly up to 25.5 µM; activity change, negative = inhibition: at the top concentration
Excerpt: PI: Natalia J. Martinez Ph.D.
National Center for Advancing Translational Sciences (NCATS),
National Institute of Health (NIH), Rockville, Maryland
Chikungunya virus (CHIKV) is a mosquito-borne RNA virus that has emerged as one of the most important global arboviral threats in the last decade. Although the first CHIKV vaccine has recently been FDA approved for use in healthy adults at increased risk, to date, there are no available antiviral drugs for CHIKV infection. CHIKV nsP2 protease plays a crucial role in the processing of the viral polypeptide precursor to release enzymes required for viral replication, thus making it a promising drug target for antiviral discovery. Here, we established a high-throughput pipeline to identify small molecule inhibitors of nsP2 proteolytic activity. The pipeline is composed of a suite of 1,536-well in vitro assays to support quantitative high-throughput (qHTS) screening campaigns. Specifically, we developed a fluorescence resonance energy transfer (FRET)-based assay using a fluorogenic peptide substrate encompassing an endogenous cleavage site and purified recombinant protease domain (nsP2pro). Using this assay, we interrogated ~37,000 small molecules, including those in drug repurposing libraries as well as chemically diverse and medicinal chemistry-friendly compounds. Hits were selected for follow-up validation against full-length nsP2 and an additional peptide. FRET-based 1,536-well assays for papain, hepatitis C virus NS3-4A, and human furin proteases were implemented to characterize compound selectivity. […] Novel compounds were identified to be potential nsP2 inhibitors and molecular docking analyses were performed to explain the binding mode of selected hits. In vitro antiviral activity was evaluated for a subset of compounds using a high-throughput CHIKV infection assay. To our knowledge, the pipeline presented here is unprecedented for CHIKV antiviral discovery research.
PROTOCOL TABLE (as described by Inglese J, Shamu CE and Guy RK. 2007)
SEQUENCE No. (e.g., 1, 2, 3, etc.); […] (e.g., Cells, Incubation, Reagent, etc.); VALUE; DESCRIPTION.
1; Control / Compound; 20 nL; Echo 655 acoustic dispenser, Greiner 1536-well solid bottom black plate.
2; Enzyme; 4 uL; BioRAPTR FRD liquid dispenser (Beckman Coulter).
3; Incubation; 15 min; room temperature.
4; Reagent; 4 uL; 2.5 uM Peptide 2 substrate.
5; Incubation; 1 hr; room temperature.
6; Detection; Fluorescence; WiewLux microplate reader (PerkinElmer), 525 nm excitation, 598/25 nm emission.
NOTES (numbers refer to sequence numbers above).
1.Briefly, 20 nL DMSO, positive control ZnAc (20nM final concentration), and test compounds were transferred into a 1,536-well solid bottom black plate (789176-F, Greiner One) via Echo 655 acoustic dispenser (Beckman Coulter). For primary screens, compounds were tested at 7 concentrations, 1:3 dilution points ranging from 25 uM to 34 nM. Follow-up confirmatory screens were carried out at 11 concentrations, 1:3 dilution points from 25 uM to 0.42 nM.
2.Four uL nsP2pro enzyme mix (150 nM final concentration) in 10 mM Tris-HCl pH 8.0 with 0.01% Tween 20 assay buffer was dispensed into the plate using a BioRAPTR FRD liquid dispenser (Beckman Coulter).
3.The plate was incubated at room temperature (protected from light) for 15 min
4.Four microliter of peptide 2 substrate (2.5 uM final concentration) in assay buffer was added to the plate.
5.After 1 hour, plates were immediately read on a ViewLux high-throughput CCD imager (Exposure = 10 sec, Gain = High, Speed = Slow, Binning = 2X). The above assay was also incorporated in the NCATS HTS facility41, which allowed for robotic liquid and compound dispensing, microplate handling, and fluorescence reading.
Inglese J, Shamu CE and Guy RK, Reporting data from high throughput screening of small molecule libraries, Nature Chemical Biology, 2007, 3(8): 438-441. doi.org/10.1038/nchembio0807-438.
% is set by controls: 0 for no effect and ±100 for the full control effect; potency is the fitted concentration of half-maximal effect.

Compound	activity change, negative = inhibition	Potency
Oc1ccc(OC2CCCCO2)cc1 (stereo not drawn)	-21.2%	
CCOc1ccc(NC(=O)c2c(NC(=O)Cc3ccccc3)sc3c2CCC(C)C3)cc1 (stereo not drawn)		7.11 µM (active)
COC([CH2][Hg])CNC(=O)c1ccccc1OCC(=O)O (stereo not drawn)		2.25 µM (active)
CCc1ccccc1NC(=O)c1cnn(-c2ccc(F)cc2)c1C1CCNCC1	-9.95%	
CCC(C)C(=O)OC1C(C)C2(O)C(C=C(CO)CC3(O)C(=O)C(C)=CC32)C2C(C)(C)C12OC(=O)C(C)C (stereo not drawn)	-4.03% [at 8.62 µM]	
C[C@@H]1C[C@@H](O)[C@@]23CO[C@]2(CO)C[C@@H](O)CC3[C@@]12CC(c1ccoc1)OC2=O (stereo partly drawn)	28.5% [at 16.7 µM]	
CCOc1ccc(NC(=O)c2c(NC(=O)Cc3ccccc3)sc3c2CCCCC3)cc1		7.98 µM (active)
Cn1nnnc1Sc1ncnc2n[nH]c(-c3cccc(S(C)(=O)=O)c3)c12		3.18 µM (active)
CCOc1ccc(N(Cc2ccccc2)C(=O)c2nc(S(C)(=O)=O)ncc2Cl)cc1		3.18 µM (active)
N#CSc1cc(SC#N)c(N)nc1N		0.318 µM (active)
C=Cc1c(C)c2cc3nc(cc4[nH]c(cc5nc(cc1[nH]2)C(C)=C5CCC(=O)O)c(CCC(=O)OC)c4C)[C@@]1(C)C3=CC=C(C(=O)OC)[C@H]1C(=O)OC	126%	
O=C(O)c1cccc(-n2[nH]c(-c3ccccc3)cc2=O)c1	29.6%	
C=CC(=O)c1ccc2ccccc2c1		6.34 µM (active)
